PubChem BioAssay (NCATS)
Inconclusive results are not listed. Active and inactive are the calls of the source. Unless noted, calls follow the shape of the dose curve; as a rule, active = well fitted curve in either direction with a large enough effect (not every such curve was filed as active); inconclusive = small, poorly fitted or top-dose-only effect, or another doubt; inactive = flat fitted curve, though single readings scatter.

Experiments:
[1] = target: Lysosomal acid glucosylceramidase (Homo sapiens) (UniProt P04062); assay: Glucocerebrosidase-p2 (AID 348; in the data active = potency below about 10 µM; also: potency is read from the fitted curve at half-maximal effect); conditions: purified GBA, blue fluorogenic substrate, 40 min
Chain of Lysosomal acid glucosylceramidase (Homo sapiens) (P04062 whole entry, looked up): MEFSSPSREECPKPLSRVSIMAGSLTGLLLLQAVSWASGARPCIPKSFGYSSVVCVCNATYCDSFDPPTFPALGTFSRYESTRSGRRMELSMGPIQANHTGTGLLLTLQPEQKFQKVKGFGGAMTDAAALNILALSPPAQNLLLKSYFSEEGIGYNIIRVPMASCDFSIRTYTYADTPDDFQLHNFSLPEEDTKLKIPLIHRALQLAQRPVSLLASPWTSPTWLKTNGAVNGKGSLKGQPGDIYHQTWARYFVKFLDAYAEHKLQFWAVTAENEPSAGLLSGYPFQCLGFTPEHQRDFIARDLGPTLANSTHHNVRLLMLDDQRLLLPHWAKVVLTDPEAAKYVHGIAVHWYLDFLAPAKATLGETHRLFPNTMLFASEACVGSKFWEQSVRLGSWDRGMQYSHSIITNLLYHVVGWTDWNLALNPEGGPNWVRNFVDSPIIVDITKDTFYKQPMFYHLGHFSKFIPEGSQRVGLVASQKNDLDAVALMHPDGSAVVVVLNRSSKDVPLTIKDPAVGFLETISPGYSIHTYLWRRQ
Method in brief: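 Normal human glucocerebrosidase (0.2 nM) with blue fluorogenic substrate (80 uM final) in citrate/phosphate pH 5.9 with 10mM sodium taurocholate, 0.01% tween-20; 40 min RT, NaOH/glycine stop; fluorescence Ex 365/Em 440; AC50 from a titration from 0.6 nM upwards.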

[2] = AP1 Signaling Pathway (AID 357); conditions: ME-180 AP-1-bla reporter, EGF-induced, beta-lactamase ratio, 5 h; at 7.69 µM (top of the series) unless noted;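 also: ME-180 reporter cells stimulated with EGF at its EC50 level; % is scaled to controls: 0 for no effect and ±100 for the full control effect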
Method in brief: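 In this screen, ME-180 cells in Opti-MEM with 0.5% dialyzed FBS received EC50 EGF and compound titrations for 5 h. AP-1 reporter beta-lactamase was detected via CCF4 ratio, giving AC50 for positive and negative modulators.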

[3] = Stat Signaling Pathway (AID 446); conditions: ME-180 SIE beta-lactamase reporter, IL-6 stimulated, 5 h; at 7.69 µM (top of the series) unless noted;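 also: ME-180 cervical cancer cells given 40 pM IL-6 alongside compound; SIE-controlled beta-lactamase reporter measured as 460/530 nm FRET emission ratio; % is scaled to controls: 0 for no effect and ±100 for the full control effect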
Method in brief: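 Compound effects on IL-6-induced STAT reporter activity were measured in ME-180 cells. After overnight culture, cells were co-treated with 40 pM IL-6 for 5 hrs before beta-lactamase substrate loading at room temperature.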

[4] = target: Glucocorticoid receptor (Homo sapiens) (UniProt P04150); assay: GR-EFC Redistribution (AID 451; calls by dose curve; also: potency is read from the fitted curve at half-maximal effect); conditions: CHO-K1 GR-EFC translocation, beta-gal luminescence, 2 h
Chain of Glucocorticoid receptor (Homo sapiens) (P04150 whole entry, looked up, the tested form may be a part): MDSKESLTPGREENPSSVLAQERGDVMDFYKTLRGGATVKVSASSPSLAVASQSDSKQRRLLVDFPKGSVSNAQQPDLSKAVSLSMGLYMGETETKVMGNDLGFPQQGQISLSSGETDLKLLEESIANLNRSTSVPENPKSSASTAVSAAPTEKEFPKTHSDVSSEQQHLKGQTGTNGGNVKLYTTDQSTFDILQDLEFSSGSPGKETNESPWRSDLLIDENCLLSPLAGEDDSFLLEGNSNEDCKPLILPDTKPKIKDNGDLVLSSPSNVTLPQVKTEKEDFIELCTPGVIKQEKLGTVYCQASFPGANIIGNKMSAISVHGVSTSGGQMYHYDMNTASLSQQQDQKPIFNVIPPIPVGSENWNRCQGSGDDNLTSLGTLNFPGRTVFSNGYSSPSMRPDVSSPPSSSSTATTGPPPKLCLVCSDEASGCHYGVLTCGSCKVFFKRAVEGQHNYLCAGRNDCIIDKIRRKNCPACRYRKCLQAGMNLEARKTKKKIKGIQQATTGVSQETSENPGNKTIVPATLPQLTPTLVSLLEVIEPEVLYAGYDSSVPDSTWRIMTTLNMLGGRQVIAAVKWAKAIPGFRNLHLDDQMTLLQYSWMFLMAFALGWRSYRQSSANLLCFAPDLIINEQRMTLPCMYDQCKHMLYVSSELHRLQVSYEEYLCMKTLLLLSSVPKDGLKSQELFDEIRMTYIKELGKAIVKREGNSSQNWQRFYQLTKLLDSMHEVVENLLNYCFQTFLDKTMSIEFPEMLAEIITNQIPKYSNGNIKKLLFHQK
Method in brief: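 CHO-K1 cells stably expressing nuclear-localized β-gal enzyme acceptor and GR fused C-terminally to the enzyme donor fragment; ligand-driven nuclear translocation restores β-gal by complementation. Compounds titrated up to 46 uM final, 2 h at 37 °C; luminescence read.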

[5] = target: Mitogen-activated protein kinase 10 (Mus musculus) (UniProt Q61831); assay: JNK3 AlphaScreen Assay (AID 530); conditions: JNK3 lysate, c-Jun phosphorylation; series mostly up to 57.1 µM;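 also: kinase came from lysate of stimulated human HepG2 cells; signal reports phosphorylation of biotinylated GST-cJun 1-79 at Ser73 with 10 µM ATP; % is scaled to controls: 0 for no effect and ±100 for the full control effect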
Method in brief: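 Biotinylated GST-cJun(1-79) served as substrate for JNK3 in HepG2 lysates stimulated with IL-1beta and TNF-alpha. ATP was 10 uM final, pH 7.6. Ser73 phosphorylation was quantified by AlphaScreen (680 nm excitation).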

[6] = target: 3',5'-cyclic-AMP phosphodiesterase 4B (Homo sapiens) (UniProt Q07343); assay: qHTS Assay for Inhibitors of PDE-IV (AID 607; active = well fitted activation curve with a large enough effect in the main read-out, with a control signal flat, not every such curve was filed as active; also: % of control where 0% means no effect); conditions: HEK293 ACTOne CNG channel cells, membrane potential fluorescence; series mostly up to 22.9 µM
Chain of 3',5'-cyclic-AMP phosphodiesterase 4B (Homo sapiens) (Q07343 whole entry, looked up): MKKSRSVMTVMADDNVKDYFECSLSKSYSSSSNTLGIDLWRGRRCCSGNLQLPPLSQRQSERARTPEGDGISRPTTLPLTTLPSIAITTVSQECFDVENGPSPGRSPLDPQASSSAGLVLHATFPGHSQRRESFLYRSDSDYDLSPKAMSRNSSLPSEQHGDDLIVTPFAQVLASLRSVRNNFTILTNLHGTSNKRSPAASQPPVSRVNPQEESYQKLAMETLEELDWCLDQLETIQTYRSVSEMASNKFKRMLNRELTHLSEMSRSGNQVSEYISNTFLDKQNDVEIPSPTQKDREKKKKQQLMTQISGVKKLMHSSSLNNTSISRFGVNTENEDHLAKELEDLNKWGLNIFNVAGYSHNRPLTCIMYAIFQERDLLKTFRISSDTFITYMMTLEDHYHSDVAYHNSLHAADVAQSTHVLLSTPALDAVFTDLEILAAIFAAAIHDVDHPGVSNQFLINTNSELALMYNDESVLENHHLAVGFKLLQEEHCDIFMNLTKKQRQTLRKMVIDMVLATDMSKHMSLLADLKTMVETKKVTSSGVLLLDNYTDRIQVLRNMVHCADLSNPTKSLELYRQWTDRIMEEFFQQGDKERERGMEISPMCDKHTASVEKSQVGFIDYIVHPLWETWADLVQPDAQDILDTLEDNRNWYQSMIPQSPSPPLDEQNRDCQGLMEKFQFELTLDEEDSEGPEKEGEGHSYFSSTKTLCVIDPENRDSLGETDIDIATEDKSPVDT
Method in brief: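 ACTOne HEK293 cells carry a modified cAMP-gated CNG channel and express endogenous PDE4; plated 1000 cells/well, compounds up to 22.9 uM final. Membrane-potential dye fluorescence (ex 535/em 590) was read; parental cells received 10 uM forskolin + 100 uM RO 20-1724.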

[7] = qHTS Assay for Lipid Storage Modulators (AID 1519; calls by dose curve); conditions: Drosophila S3 cells, BODIPY lipid droplet/cell ratio, laser cytometry, cells loaded with oleic acid; for activity change, negative = inhibition: at 57.5 µM (top of the series)
Method in brief: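 Cells seeded at 5,000 per well were treated with compounds over a concentration series and loaded with oleic acid (400 uM, as added). Lipid droplet fluorescence (488 nm excitation, 500-530 nm channel) was read by laser-scanning cytometry and normalized to 20 uM Triacsin C.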

[8] = Primary qHTS for small molecule stabilizers of the endoplasmic reticulum resident proteome: Secreted ER Calcium Modulated Protein (SERCaMP) assay (AID 1508630; active = well fitted curve in the direction sought with a large enough effect; an effect the other way counts as inactive or inconclusive; also: % is scaled to controls: 0 for no effect and ±100 for the full control effect); conditions: SH-SY5Y GLuc-SERCaMP (Gaussia luciferase released on ER calcium loss) secretion, thapsigargin, luminescence; series mostly up to 38.4 µM
Method in brief: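 The SH-SY5Y reporter protocol was run at 3 concentrations up to 38.3 uM (primary) or 11 concentrations (follow-up): 16 h compound, 100 nM thapsigargin for 4 h, then extracellular luciferase luminescence.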

[9] = NFAT Signaling Pathway (AID 444); conditions: Jurkat NFAT-bla M1, carbachol, beta-lactamase ratio, 5 h; at 7.69 µM (top of the series) unless noted
Method in brief: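 Jurkat cells carrying an NFAT-driven β-lactamase reporter and co-transfected muscarinic M1 receptor were treated with compound plus carbachol (1 uM final, an EC50 level) for 5 h at 37 °C. CCF4 loading followed for 1 h at RT; 460/530 nm ratio gave %activity.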

[10] = target: Glucocorticoid receptor (Homo sapiens) (UniProt P04150); assay: GR-GFP Redistribution (AID 450;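 active = compounds whose dose series gives a full or clear partial fitted curve of increased nuclear translocation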; also: potency is read from the fitted curve at half-maximal effect); conditions: U2OS GR-GFP nuclear translocation, laser cytometry, 2 h
[11] = Confirmation and Secondary Assay for Modulators of Hemoglobin Beta Chain Splicing at IVS2 654 locus (AID 910; active = well fitted curve in the direction sought with a large enough effect; an effect the other way counts as inactive or inconclusive; also: % of control where 0% means no effect); conditions: HeLa EGFP-654 splicing reporter, GFP fluorescence, 48 h; series mostly up to 38.3 µM
Method in brief: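 HeLa cells stably carrying EGFP interrupted by mutant beta-globin IVS2-654 intron (CMV-driven) were treated with compound for 2 days at 37C; corrected splicing was scored as total peak GFP intensity per well (488 nm excitation, 500-520 nm emission).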

[12] = Confirmation and Secondary Assay for Modulators of Hemoglobin Beta Chain Splicing at IVS2 705 locus (AID 930; active = well fitted curve in the direction sought with a large enough effect; an effect the other way counts as inactive or inconclusive;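 also: HeLa cells stably expressing the EGFP-705 splicing reporter; GFP fluorescence per well restored by corrected splicing of the IVS2-705 intron in EGFP; % of control where 0% means no effect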); conditions: HeLa EGFP-705 splicing reporter, GFP fluorescence, 48 h; series mostly up to 38.3 µM
Method in brief: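 Read-out: total peak GFP fluorescence per well (488 nm excitation, 500-520 nm emission) by laser-scanning cytometry. Cells: HeLa EGFP-705 splicing reporter, 2 days compound exposure in Optimem/2% FCS.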

[13] = target: Ubiquitin carboxyl-terminal hydrolase 1 (Homo sapiens) (UniProt O94782); assay: Inhibitors of USP1/UAF1: Pilot qHTS (AID 504865; active = well fitted curve in the direction sought with a large enough effect; an effect the other way counts as inactive or inconclusive;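 also: rhodamine fluorescence freed from ubiquitin-rhodamine substrate followed over time; top concentration of the series differs between compounds; % is scaled to controls: 0 for no effect and ±100 for the full control effect; nearly all actives have a fitted effect of over 35% in size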); conditions: purified USP1/UAF1, Ub-rhodamine cleavage fluorescence; series mostly up to 54.9 µM
Chain of Ubiquitin carboxyl-terminal hydrolase 1 (Homo sapiens) (O94782 whole entry, looked up): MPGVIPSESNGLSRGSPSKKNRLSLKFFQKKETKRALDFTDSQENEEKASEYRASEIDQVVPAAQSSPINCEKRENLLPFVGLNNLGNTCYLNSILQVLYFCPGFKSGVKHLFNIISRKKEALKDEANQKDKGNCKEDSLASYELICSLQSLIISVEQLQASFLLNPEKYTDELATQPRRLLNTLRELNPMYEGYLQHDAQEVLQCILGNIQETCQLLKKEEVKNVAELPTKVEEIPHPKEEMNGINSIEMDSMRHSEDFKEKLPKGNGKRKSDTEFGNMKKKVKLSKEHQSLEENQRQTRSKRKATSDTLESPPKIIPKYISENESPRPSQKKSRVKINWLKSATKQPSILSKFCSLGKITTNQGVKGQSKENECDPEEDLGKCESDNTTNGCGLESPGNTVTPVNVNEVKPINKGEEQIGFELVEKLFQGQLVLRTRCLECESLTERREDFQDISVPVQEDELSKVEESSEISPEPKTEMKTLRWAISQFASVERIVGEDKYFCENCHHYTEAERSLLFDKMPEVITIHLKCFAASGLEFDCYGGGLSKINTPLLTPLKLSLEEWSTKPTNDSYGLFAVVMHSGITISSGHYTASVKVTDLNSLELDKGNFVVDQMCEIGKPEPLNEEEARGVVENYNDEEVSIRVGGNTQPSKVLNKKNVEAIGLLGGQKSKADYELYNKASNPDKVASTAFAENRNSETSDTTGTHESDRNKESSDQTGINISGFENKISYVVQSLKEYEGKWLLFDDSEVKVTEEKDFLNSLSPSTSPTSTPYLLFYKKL
Method in brief: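 Kinetic fluorescence assay: 1nM USP1/UAF1, 15 min compound preincubation, then 150nM Ub-Rho; 480/540 nm.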

[14] = target: Cytochrome P450 2C9 (Homo sapiens) (UniProt P11712); assay: qHTS Assay for Inhibitors and Substrates of Cytochrome P450 2C9 (AID 883; active = well fitted curve in the direction sought with a large enough effect; an effect the other way counts as inactive or inconclusive; also: % is scaled to controls: 0 for no effect and ±100 for the full control effect; nearly all actives have a fitted effect of over 60% in size); conditions: recombinant CYP2C9, luciferin-H luminescence, 60 min; series mostly up to 57.1 µM
Chain of Cytochrome P450 2C9 (Homo sapiens) (P11712 whole entry, looked up): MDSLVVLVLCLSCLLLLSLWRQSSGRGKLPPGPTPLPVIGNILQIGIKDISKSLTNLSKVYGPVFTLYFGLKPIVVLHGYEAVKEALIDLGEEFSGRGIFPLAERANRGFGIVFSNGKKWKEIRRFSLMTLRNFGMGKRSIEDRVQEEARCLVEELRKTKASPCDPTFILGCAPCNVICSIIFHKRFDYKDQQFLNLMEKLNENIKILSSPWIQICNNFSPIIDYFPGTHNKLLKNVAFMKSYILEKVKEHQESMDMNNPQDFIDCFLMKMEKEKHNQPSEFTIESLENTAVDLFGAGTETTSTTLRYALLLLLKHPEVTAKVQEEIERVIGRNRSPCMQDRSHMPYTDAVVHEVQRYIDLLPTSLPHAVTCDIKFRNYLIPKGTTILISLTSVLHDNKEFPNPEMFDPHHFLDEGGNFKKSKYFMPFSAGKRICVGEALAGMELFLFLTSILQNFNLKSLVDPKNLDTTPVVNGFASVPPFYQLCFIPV
Method in brief: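 A luminogenic readout tracked human CYP2C9 (10nM) converting deoxyluciferin (100uM, at KM) in 25mM KPO4 during 60 min at 37C with regenerated NADPH. Values normalized to 57uM sulphaphenazole as complete inhibition.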

[15] = qHTS Assay for Identification of Small Molecule Agonists for Hypoxia Response Element Signaling Pathway (AID 914; active = well fitted activation curve with a large enough effect in the signal ratio, with a control signal flat, not every such curve was filed as active; the % refers to the signal ratio; also: potency is read from the fitted curve at half-maximal effect); conditions: ME-180 (cervical carcinoma) HRE-bla reporter, beta-lactamase ratio, CoCl2, 17 h; activation: stronger effect = higher value
Method in brief: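 HRE-bla ME-180 cells, overnight plating in Opti-MEM with 0.5% dialyzed FBS; cpd titration + EC50 CoCl2, 17 h, 37 degrees Celsius; CCF4 2.5 h RT; 460/530 nm ratio; AC50.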

[16] = measured here: cell count channel max response
[17] = measured here: lipid channel max response

Row | Compound | Potency [1] | activity change, negative = inhibition [2] | activity, negative = inhibition [3] | Potency [4] | Potency [5] | Potency [6] | activity change, negative = inhibition [7] | max response [7, 16] | max response [7, 17] | outcome [8] | activity change, negative = inhibition [9] | Potency [10] | Potency [11] | outcome [12] | Potency [13] | Potency [14] | Potency [15]
1 | Cc1noc(C)c1C(=O)N1CCC2(CC1)CCN(c1ccccn1)CC2 | > 11.4 µM (inactive) | 0.789% (inactive) | -0.0391% (inactive) | > 46 µM (inactive) | inactive | inactive | 5.25% (inactive) | 8.43% | 16.7% | inactive |  |  |  |  |  |  | 
2 | Cc1cccc(CNc2cc(-c3cccnc3)ncn2)c1 | > 11.4 µM (inactive) | -15.4% (inactive) |  | > 46 µM (inactive) | inactive | inactive | -14.1% (inactive) | -10.4% | -22.1% | inactive | -0.57% (inactive) | > 46 µM (inactive) | inactive | inactive | inactive |  | 
3 | COCC(=O)N1CCC2(CC1)CCN(c1ccncc1)CC2 | > 11.4 µM (inactive) | 7.44% (inactive) | 16.3% (inactive) | > 46 µM (inactive) | inactive | inactive | -1.56% (inactive) | -6.96% | -10.2% | inactive |  |  |  |  |  |  | 
4 | O=C(c1ccncc1)N1CCC2(CCCN(Cc3nccs3)C2)CC1 | > 11.4 µM (inactive) | -14.3% (inactive) | 7.31% (inactive) | > 46 µM (inactive) | inactive | inactive | 6% (inactive) | 2.79% | 11.6% | inactive |  |  |  |  |  |  | 
5 | COc1ccccc1CN1CCCC2(CCN(C(=O)c3cccc(F)c3)CC2)C1 | > 11.4 µM (inactive) | -7.36% (inactive) | 1.24% (inactive) | > 46 µM (inactive) | inactive | inactive | 0.576% (inactive) | 3.85% | 7.25% | inactive |  |  |  |  |  |  | 
6 | COCC(=O)N1CCC2(CCCN(Cc3ccc(C#N)cc3)C2)CC1 | > 11.4 µM (inactive) | 12.6% (inactive) | 1.68% (inactive) | > 46 µM (inactive) | inactive | inactive | 4.66% (inactive) | -1.66% | 3.44% | inactive |  |  |  |  |  |  | 
7 | N#Cc1ccc(CN2CCC3(CC2)CCN(C(=O)c2cccc(F)c2)CC3)cc1 | > 11.4 µM (inactive) | 3.84% (inactive) | 8.5% (inactive) | > 46 µM (inactive) | inactive | inactive | 1.66% (inactive) | 7.59% | 9.63% | inactive |  |  |  |  |  |  | 
8 | Cn1cccc1C(=O)N1CCC2(CCN(Cc3ccc(C#N)cc3)CC2)CC1 | > 11.4 µM (inactive) | 11.1% (inactive) | -2.38% (inactive) | > 46 µM (inactive) | inactive | inactive | 0.873% (inactive) | 7.43% | 9.77% | inactive |  |  |  |  |  |  | 
9 | COc1ccc(Oc2ncc3nc(-c4cn(C)c5ccccc45)c(=O)n(CCC#N)c3n2)cc1 | > 11.4 µM (inactive) | -1.79% (inactive) |  | > 46 µM (inactive) | inactive | inactive | -4.32% (inactive) | 27.8% | 26.1% | inactive | -2.24% (inactive) | > 9.22 µM (inactive) |  |  |  | inactive | 3.16 µM (active)
10 | CN1CC[C@@]2(CCCN(S(=O)(=O)c3ccccc3)C2)C1 | > 11.4 µM (inactive) | -25.8% (inactive) | 3.36% (inactive) | > 46 µM (inactive) | inactive | inactive | 5.6% (inactive) | 6.91% | 16.3% | inactive |  |  |  |  |  |  | 
11 | O=C(c1cc(C(F)(F)F)cc(C(F)(F)F)c1)N1CCC2(CCCN(c3ccccc3)C2)CC1 | > 11.4 µM (inactive) | 22.8% (inactive) | 2.12% (inactive) | > 46 µM (inactive) | inactive | inactive | -18.4% (inactive) | 1.58% | -14.9% | inactive |  |  |  |  |  |  | 
12 | COC(=O)N1CCC2(CCN(Cc3ccccc3)CC2)CC1 | > 11.4 µM (inactive) | -5.32% (inactive) | -1.16% (inactive) | > 46 µM (inactive) | inactive | inactive | 2.47% (inactive) | -0.656% | 4.63% | inactive |  |  |  |  |  |  | 
13 | O=C(c1csnn1)N1CCC2(CCN(Cc3cc(C(F)(F)F)cc(C(F)(F)F)c3)CC2)CC1 | > 11.4 µM (inactive) | 11.5% (inactive) | 4.05% (inactive) | > 46 µM (inactive) | inactive | inactive | 1.96% (inactive) | 7.55% | 11.7% | inactive |  |  |  |  |  |  | 
14 | CS(=O)(=O)N1CCC2(CCCN(Cc3ccc(C#N)cc3)C2)CC1 | > 11.4 µM (inactive) | -16.1% (inactive) | -15% (inactive) | > 46 µM (inactive) | inactive | inactive | 1.06% (inactive) | -8.06% | -6.26% | inactive |  |  |  |  |  |  | 
